High-throughput results: PubChem, Broad Institute
Compounds with a hit are over-represented: about 3.1% of the library has one in this group of screens.
CASP6 VEID inh: human caspase-6 inhibitors, primary screen, biochemical, VEID-R110 fluorescence, single point, set 2; AID 686996, 2013; hit rate 0.53% among 350,000; purified caspase-6, Z-VEID-R110 cleavage fluorescence; P55212; inhibition, % at 12.5 µM;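 active = mean inhibition across replicates at least about 35%, with every replicate also reaching that limit, limit read from the data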
FGF22 binding: binders of human FGF22 protein, primary screen, FGF22 synaptogenesis inhibitor project, biophysical, thermal shift, single point. Fibroblast growth factor 22 (Homo sapiens), Q9HCT0. recombinant FGF22 thermal shift, SYPRO orange fluorescence; percent of sucrose octasulfate shift, DMSO zero. activity (Tm shift, normalised), % at 9.99 µM. hit rate 1.5% among 340,000. AID 651658, 2012;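 active = mean Tm shift, scaled 0 neutral to 100 positive control, at about 1.3% or above, every replicate too, limit read from the data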
SIRT5 block: SIRT5 desuccinylase inhibitors, primary screen, biochemical, fluorescence imaging, single point, set 5; hit rate 1.1% among 330,000; NAD-dependent protein deacylase sirtuin-5, mitochondrial (Homo sapiens), Q9NXA8; Purified SirT5, succinyl-peptide AMC, trypsin-coupled fluorescence; inhibition, % at 15 µM; in the data active = inhibition above about 15%
ERAP1 HTS inh: human ERAP1 aminopeptidase inhibitors, primary screen, biochemical, single point, plate reader. inhibition, % at 10.7 µM. hit rate 0.15% among 340,000. Endoplasmic reticulum aminopeptidase 1 (Homo sapiens), Q9NZ08. recombinant ERAP1, Leu-AMC fluorescence, 60 min;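 active = mean replicate inhibition of at least 30%, or all replicates individually reaching that 30% level; inactive = mean below 30% and not every replicate reaching it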
Target sequence (Q9NZ08 whole entry, looked up): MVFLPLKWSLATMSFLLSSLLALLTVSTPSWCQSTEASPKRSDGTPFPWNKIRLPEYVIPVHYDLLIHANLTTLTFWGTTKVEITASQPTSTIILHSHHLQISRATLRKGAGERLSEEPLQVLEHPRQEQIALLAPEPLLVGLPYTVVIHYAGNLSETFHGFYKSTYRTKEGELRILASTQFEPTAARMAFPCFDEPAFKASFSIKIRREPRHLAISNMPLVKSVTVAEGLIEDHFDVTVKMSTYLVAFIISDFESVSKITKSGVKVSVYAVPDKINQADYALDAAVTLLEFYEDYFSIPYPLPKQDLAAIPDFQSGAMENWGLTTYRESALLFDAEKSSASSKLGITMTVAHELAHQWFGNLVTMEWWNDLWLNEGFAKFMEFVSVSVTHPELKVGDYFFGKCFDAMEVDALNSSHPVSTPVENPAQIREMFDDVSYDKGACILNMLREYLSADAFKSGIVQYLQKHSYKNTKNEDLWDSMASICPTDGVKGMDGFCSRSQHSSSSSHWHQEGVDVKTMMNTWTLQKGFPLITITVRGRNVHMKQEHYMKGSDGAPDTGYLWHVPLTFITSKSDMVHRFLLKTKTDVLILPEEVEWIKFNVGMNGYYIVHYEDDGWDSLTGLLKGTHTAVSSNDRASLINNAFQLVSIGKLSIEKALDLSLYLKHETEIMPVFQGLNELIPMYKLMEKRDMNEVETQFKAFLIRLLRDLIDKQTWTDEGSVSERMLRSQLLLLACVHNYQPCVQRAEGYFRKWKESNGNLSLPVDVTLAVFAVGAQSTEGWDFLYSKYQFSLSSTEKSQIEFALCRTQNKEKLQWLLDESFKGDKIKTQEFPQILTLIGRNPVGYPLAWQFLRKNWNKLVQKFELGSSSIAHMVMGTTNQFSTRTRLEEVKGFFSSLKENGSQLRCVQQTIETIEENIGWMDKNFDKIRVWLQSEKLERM
Large screens that a line does not name were inactive.

Cc1ccc(N=N/C(=C\O)C(=O)c2ccc(Cl)cc2)cc1	SIRT5 block 21.7 (no result: FGF22 binding)
O=C(N[C@H]1CC[C@@H](CCNC(=O)C2CCOCC2)O[C@H]1CO)c1ccncc1	none
CC(C)NC(=O)N1[C@H](CN(C)C(=O)c2ccccc2)[C@@H](c2ccccc2)[C@@H]1CO	SIRT5 block 18
Cc1noc(C)c1S(=O)(=O)Nc1ccc2c(c1)C(=O)N([C@H](C)CO)C[C@@H](C)[C@@H](CN(C)CC1CCCCC1)OCCCC[C@H](C)O2	none
Cc1oc(-c2cc(F)ccc2F)nc1CN1CCN(c2ncnc3ccccc23)CC1	none
O=C(NC1(O)C(=O)c2ccccc2C1=O)c1c(Cl)cccc1Cl	CASP6 VEID inh 39.3 (no result: ERAP1 HTS inh)
O=C(NC(=S)Nc1ccc(N2CCN(C(=O)c3ccccc3)CC2)cc1)c1cccs1	none
CC(C)CNC(=O)c1cc([N+](=O)[O-])ccc1N1CCCCC1	FGF22 binding 43
C[C@H](CO)N1C[C@H](C)[C@H](CN(C)Cc2ccncc2)Oc2cc(C3=CCCCC3)ccc2S1(=O)=O	none
CN(CC(=O)NC1CC(C)(C)NC(C)(C)C1)S(=O)(=O)c1cc(Cl)ccc1Cl	FGF22 binding 43
CCOc1cc(C=NN2CCCCCC2)ccc1O	SIRT5 block 31
COc1ccc(S(=O)(=O)Nc2ccc3c(c2)CC(=O)N([C@H](C)CO)C[C@@H](C)[C@@H](CN(C)Cc2ccc(C(=O)O)cc2)O3)cc1	none
C[C@@H]1CCCCO[C@H](CN(C)Cc2ccc(C(F)(F)F)cc2)[C@@H](C)CN([C@H](C)CO)C(=O)c2cc(NS(=O)(=O)c3ccc(Cl)cc3)ccc2O1	none
Cc1ccc(CNC(=O)C2CSC3(C)CCC(=O)N23)cc1 (stereo not given)	FGF22 binding 43
CNC[C@H]1OCCCC[C@H](C)Oc2ccc(NC(=O)Nc3ccccc3)cc2C(=O)N([C@H](C)CO)C[C@@H]1C	none
O=C(CSc1cn[nH]n1)Nc1cccc(C(=O)O)c1	ERAP1 HTS inh 32
COc1ccc(NC(=O)N2C[C@H](O)COC[C@@H]3O[C@@H](CC(=O)N4CCCCC4)CC[C@H]32)cc1	SIRT5 block 25
CCCCOP(=O)(c1ccc(N(C)C)cc1)C(Nc1ccccc1)c1ccccc1 (stereo not given)	none
COc1cccc(NC(=O)CN(C)CC(=O)NCc2ccco2)c1	SIRT5 block 17
COc1ccccc1/C=C/C(=O)OCCCN(C)C	FGF22 binding 43.6
CCOc1ccc(-c2n[nH]c(=S)n2Cc2ccccc2)cc1	CASP6 VEID inh 37
C[C@@H]1CN([C@H](C)CO)S(=O)(=O)c2ccc(C#C[C@@H](C)O)cc2O[C@H]1CN(C)Cc1ccc(-c2ccccc2)cc1	SIRT5 block 30.2
O=C(CCN1C(=O)/C(=C\C=C\c2ccccc2)SC1=S)Nc1ccc(C(=O)O)cc1	CASP6 VEID inh 49
CO[C@@H]1CN(C)C(=O)c2ccc(NC(=O)NC(C)C)cc2OC[C@@H](C)N(CCC(F)(F)F)C[C@@H]1C	none
O=C1C(=O)N(CC(=O)N2CCCC2)c2ccccc21	FGF22 binding 43.0
Cn1c(NC(=O)c2ccc(Cl)cc2)cc(=O)n(C)c1=O	FGF22 binding 44
CN(CC1CCOCC1)C(=O)c1ccc2nc(Cc3cccc(Cl)c3)oc2c1	none
C[C@@H]1CN([C@H](C)CO)C(=O)Cc2cc(NS(=O)(=O)c3ccc(Cl)cc3)ccc2O[C@@H]1CN(C)Cc1ccc(C(F)(F)F)cc1	none
C=CC[C@@H](CC(=O)N(CCO)Cc1ccccc1)C(=O)N[C@H](COC(=O)[C@@H](CC=C)CC(=O)OC(C)(C)C)c1ccccc1	SIRT5 block 20
Cc1onc(C(=O)NN)c1C(=O)Nc1ncc(C(F)(F)F)cc1Cl	FGF22 binding 43
O=S(=O)(c1ccccc1)c1nc(-c2ccccc2)oc1N1CCOCC1	FGF22 binding 43
C[C@H]1CCCCO[C@H](CN(C)S(=O)(=O)c2ccc(F)cc2)[C@@H](C)CN([C@@H](C)CO)C(=O)c2cc(NC(=O)Nc3ccccc3)ccc2O1	none (no result: CASP6 VEID inh, SIRT5 block, ERAP1 HTS inh)
CC(C)c1ccc2occ(-c3nn[nH]n3)c(=O)c2c1	FGF22 binding 44
CO[C@H]1CN(C)C(=O)c2ccc(NC(C)=O)cc2OC[C@H](C)N(C(=O)c2ccccn2)C[C@H]1C	none
CC(C)Oc1ccc(CN=C(N)N=C(N)N)cc1Cl	none
